KB-V1 cytotox: KB-V1 MDR subline cytotoxicity; Potency, µM (doses to about 46.1 µM), most hits filed as cytotoxic; KB-V1 MDR cells viability, CellTiter-Glo, 72 h; AID 1347076; 400,000 compounds, 3.4% hits; also: nearly all actives have a fitted effect of over 60% in size
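Readout: CellTiter-Glo luminescence, 10 min after addition. Cells: KB-V1 MDR subline, 72 h at 37 degrees C with compound. Analysis: corrected, normalized data fitted to concentration-effect curves.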
KB-3-1 tox: KB-3-1 parental cell cytotoxicity | KB-3-1 viability, CellTiter-Glo ATP luminescence, 72 h | Potency, µM (doses to about 46.1 µM), hits mostly cytotoxic | 400,000 compounds, 1.4% hits | AID 1347075; also: nearly all actives have a fitted effect of over 60% in size
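Using CellTiter-Glo luminescence, growth of non-resistant KB-3-1 adenocarcinoma cells is assessed 72 h after pin-tool compound addition at 37 °C. Normalized responses across the concentration series yield fitted curves.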
DT40 TDP1 no CPT: qHTS for Inhibitors of human tyrosyl-DNA phosphodiesterase 1 (TDP1): qHTS in cells in absence of CPT. Potency, µM (top dose mostly 46.2 µM), inactives show at the top dose activity change, negative = growth inhibition, most hits filed as inhibitors. DT40 Tdp1-/- hTDP1 cells, no CPT, ATP luminescence, 48 h. 420,000 compounds, 15% hits; also: nearly all actives have a fitted effect of over 55% in size
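Cells were dispensed at 400 per well, compounds added by pin tool, plates incubated ≥48 hr at 37 °C, then CellTiter-Glo added for 30 min at room temperature before luminescence reading. Line: DT40 Tdp1-/- complemented with hTDP1; camptothecin omitted.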
HT1080 IDH1KD tx: HT-1080 IDH1 knockdown cell toxicity (counter line); HT-1080 IDH1 knockdown viability, ATP luminescence, 48 h; Potency, µM (top dose mostly 46.1 µM), for inactives: top-dose activity, negative = toxicity, hits mostly cytotoxic; 360,000 compounds, 2% hits; AID 686971;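 also: 0% = DMSO wells and -100% = cell-free medium wells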
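CellTiter-Glo luminescence after 48 h compound exposure at 37 degrees C of IDH1-knockdown HT-1080 cells in 5% FBS RPMI. %Activity scaled between DMSO wells and cell-free media wells, with curves fitted and assigned curve classes.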
DT40 TDP1 CPT: growth inhibition of DT40 Tdp1-/-;hTDP1 cells with camptothecin (screen for TDP1 inhibitors) | chicken DT40 Tdp1-/-;hTDP1 cells + 20 nM CPT, ATP luminescence, 48 h | Potency, µM (series often up to 46.2 µM), without a hit: at the top dose activity change, negative = growth inhibition, usual class: inhibitors | 420,000 compounds, 12% hits; also: nearly all actives have a fitted effect of over 55% in size
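Cell growth measured by CellTiter-Glo luminescence after a minimum 48 h, 37 C compound exposure with 20 nM CPT in Tdp1-knockout DT40 cells stably expressing hTDP1, seeded 400/well; qHTS titration format.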
HT1080-NT tox: kills 2HG-producing HT-1080-NT fibrosarcoma cells; HT-1080-NT fibrosarcoma viability, CellTiter-Glo ATP luminescence, 48 h; Potency, µM (doses to about 46.1 µM), inactives show at the top dose activity, negative = less viability, most hits filed as cytotoxic; 360,000 compounds, 1.6% hits; AID 686970;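 also: NT is the 2HG producing partner of a matched IDH1 knockdown line; 0% = DMSO-treated cells and -100% = media-only wells without cells; nearly all actives have a fitted effect of over 55% in size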
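750 cells/well, RPMI + 5% FBS; 2 h settle, compound pin-transfer, 48 h at 37 degrees C. CellTiter-Glo 10 min RT, luminescence. Normalized to DMSO and media-only wells.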
* = called active by the depositor; i = inactive; ? = inconclusive; nt = no result given; [ ] = another dose, or the depositor's remark. The list is not random: actives were taken first. Their share in the collection is about 19%. Calls follow the shape of the dose curve; as a rule, active = well fitted curve in the direction sought with a large enough effect; inconclusive = small, poorly fitted or top-dose-only effect, or another doubt; inactive = no such curve, though single readings can be large; an effect the other way counts as inactive or inconclusive. Unless noted, % is scaled to controls: 0 for no effect and ±100 for the full control effect; potency is read from the fitted curve at half-maximal effect.

SMILES	KB-V1 cytotox	KB-3-1 tox	DT40 TDP1 no CPT	HT1080 IDH1KD tx	DT40 TDP1 CPT	HT1080-NT tox
Cc1c(Cl)cccc1N/C(=N/S(=O)(=O)c1cccs1)c1ccccc1	?	?	?	-15%	-19%	-24%
Cc1cc(C)n(-c2ccc(C(=O)N3CCN(S(=O)(=O)c4cccc(Br)c4)CC3)cc2)n1	i	?	21µM*	-11%	21µM*	0%
CC(=O)C1C(=O)C=C(c2ccco2)CC1c1ccccc1 (centres undefined)	i	i	18µM*	0%	?	-20%
O=C(CN1CCN(c2ncccn2)CC1)Nc1ccccc1-n1cccc1	12µM*	i	13µM*	5%	?	0%
Cc1ccc(NC(=O)C2(C)CCN2C(=O)Cc2ccccc2)cc1C (centres undefined)	i	i	16µM*	6%	?	9%
CCS(=O)(=O)c1nc(S(=O)(=O)c2ccc(Cl)cc2)c(NCCN2CCOCC2)s1	i	i	2%	2%	-11%	4%
COCCNC(=O)/C(C#N)=C/c1cc(C)n(C2CCCCC2)c1C	?	i	16µM*	0%	?	-18%
Nc1c(C(=O)N/N=C/c2cccnc2)oc2nc(-c3ccccc3)cc(-c3ccco3)c12	i	i	15µM*	-25%	?	-5%
CC1(Oc2ccc3ccccc3c2)CCN(Cc2cccn2-c2nccs2)C1 (centres undefined)	i	i	23µM*	15µM*	29µM*	21µM*
Cn1c(Cn2nnc3ccccc32)nnc1SCC(=O)N1c2ccccc2CCc2ccccc21	?	i	?	2%	23µM*	1%
CCN(CC(=O)N1CCN(c2ccccc2)CC1)S(=O)(=O)c1ccc(C)cc1	?	i	13µM*	-3%	?	8%
CC(C)(O)CN(C(=O)c1ccc([N+](=O)[O-])cc1)C1CCCC1	?	i	-2%	19%	-4%	3%
Cc1ccc(-n2nnnc2SCC(=O)Nc2ccc(N3CCN(C)CC3)cc2)c(C)c1	i	i	18µM*	-1%	?	-23%
Oc1ccccc1N1CCN(c2ncnc3scc(-c4ccccc4)c23)CC1	?	?	23µM*	?	?	?
CC(=O)N1CCN(S(=O)(=O)c2cccc(C(=O)OCC(=O)N3CC(=O)Nc4ccccc43)c2)CC1	i	i	-18%	-3%	8%	-1%
O=C(Nc1ccccc1)NC1CCCCC1	i	i	2%	11%	-6%	8%
CC1=NC(=O)C(N=Nc2ccccc2C(=O)O)N1c1ccccc1 (centres undefined)	i	i	13µM*	0%	7.3µM*	-21%
c1cncc(OC2CCN(Cc3ccc4c(c3)CN(Cc3ccc5c(c3)CCO5)CCO4)CC2)c1	nt	nt	18µM*	nt	-9%[9.04 µM]	nt
Cc1cccc(S(=O)(=O)c2c(C)cc(C)nc2Cl)c1	i	i	?	11%	-6%	11%
Cc1cc(C)c(NC(=O)c2ccc3c(c2)NC(=O)C(C)S3)c(C)c1 (centres undefined)	i	i	-15%	2%	-29%	12%
CCOC(=O)C1(CCCc2ccccc2)CCN(C(=O)c2ccoc2)CC1	?	i	?	0%	-24%	-21%
CCn1c(=O)cc(SCC(=O)Nc2cc(Cl)ccc2OC)c2ccccc21	i	i	16µM*	nt	?	nt
Cc1ccc2[nH]c(=O)c(COC(=O)C3CCCCC3)cc2c1	?	?	-13%	-6%	-18%	25%
CC(=O)Nc1ccnn1C1CCN(C(=O)c2cccc(C)c2C)CC1	i	i	4%	11%	-8%	2%
COc1cc(/C=C(\C#N)c2nc3ccc(C)cc3[nH]2)ccc1OCc1ccc(C)cc1	i	i	8.2µM*	nt	12µM*	nt
SMILES	KB-V1 cytotox	KB-3-1 tox	DT40 TDP1 no CPT	HT1080 IDH1KD tx	DT40 TDP1 CPT	HT1080-NT tox
CCNc1nc(NC(C)C)nc(Oc2ccc(OCCOc3ccc(C)cc3)nn2)n1	?	i	?	-40%	21µM*	-2%
COc1ccc(C(C)=O)cc1CN1C(=O)C(C)ON=C1c1ncccc1C (centres undefined)	i	i	10%	?	-11%	20%
CC(=O)CCC(=O)NC1CCCc2c1cnn2-c1ccc(C(C)(C)C)cc1 (centres undefined)	?	i	?	-9%	?	-10%
Fc1ccc(C(c2nnnn2C2CCCC2)N2CCN(Cc3ccccc3)CC2)cc1 (centres undefined)	3.7µM*	i	?	11%	18µM*	1%
O=C(CSc1ccc(Cl)cc1)Nc1ccc(N2CCN(c3ccccc3)CC2)c(F)c1	i	i	?	2%[9.24 µM]	?	18%
CCOc1ccc(S(=O)(=O)N2CCN(C(=O)CCC(=O)N3CCOCC3)CC2)cc1	i	i	-3%	13%	2%	6%
O=C(NCCCn1ccnc1)c1ccc(-c2cccc(Cl)c2Cl)o1	nt	nt	?	-15%	18µM*	0%
CCC(C)(C)C1CCC(NC(=O)c2ccc(S(=O)(=O)N3CCOCC3)cc2)CC1 (centres undefined)	i	?	23µM*	-28%	15µM*	1%[9.24 µM]
CSc1nc2ccc(NC(=O)CS(=O)(=O)c3ccccc3)cc2s1	?	i	?	1%	-8%	13%
COc1cccc(C(=O)C2CCCN(Cc3cccc(OCCO)c3)C2)c1 (centres undefined)	i	?	-17%	-3%	17%	1%
CCc1ccc(OCC(=O)NNC(=S)NC(=O)C2CC2)c(Br)c1	i	i	13µM*	?	16µM*	?
COc1ccc(CCC(=O)Nc2nc3c(s2)CN(C)CC3)cc1OC	i	i	-6%	8%	-11%	15%
COC(=O)c1ccccc1NC(=O)c1sc2nc(C)cc(C)c2c1NC(=O)c1ccccc1Cl	i	?	nt	nt	nt	nt
CCCOc1ccc(-c2c(=O)n(O)c3ccccc3[n+]2[O-])cc1	i	i	-28%	16%	?	11%
CCc1ccc(N(CC(=O)NC(C)(C)C)C(=O)CNC(=O)c2cccs2)cc1	?	i	0%	13%	-3%	8%
O=C(Nc1ccccc1)c1cccc(N2CCCS2(=O)=O)c1	i	i	2%	nt	-21%	nt

High-throughput results as filed in PubChem.
